High-throughput results: PubChem BioAssay, National Center for Advancing Translational Sciences (NCATS)
Eya2 phos inh: blocks the phosphatase activity of human Eya2 | O00167 | recombinant Eya2, OMFP fluorescence dephosphorylation (OMFP is methylfluorescein phosphate) | Potency, µM (top dose mostly 76.9 µM), inactives show top-dose activity, negative = inhibition, hits mostly inhibitors | actives 0.006% (n = 330,000) | AID 488837; further: potency means the concentration at half of the fitted maximal effect
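Eya2 protein (added as 0.2 uM solution) was preincubated with compound for 10 min at ambient temperature in 50 mM HEPES pH 7.5, 50 mM NaCl, 5 uM MgCl2, 0.05% BSA, 1 mM DTT. OMFP (added at 50 uM) then reacted 10 min; fluorescence read at 485/525 nm.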
TrxR1 substrate: substrates of rat thioredoxin reductase 1 | AID 588456 | actives 0.01% (n = 390,000) | Potency, µM (series often up to 114 µM), for the others: at the top dose activity change, negative = substrate turnover | purified TrxR1 substrate turnover, NADPH consumption readout | O89049; further: potency means the concentration at half of the fitted maximal effect; nearly all actives have a fitted effect of over 50% in size
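Rat TrxR1, dispensed at 90 nM, was prereduced with 400 uM NADPH (final) for 5 min at ~22 deg C, then incubated with compound 15 min before 400 uM selenite. A first-read NADPH fluorescence drop versus no-compound background flagged substrates.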
IDH1 R132H inh: inhibitors of human mutant IDH1 R132H; O75874; IDH1-R132H enzyme, NADPH consumption, diaphorase/resazurin fluorescence; Potency, µM (titrated, usually from 76.6 µM), inactives show at the top dose activity change, negative = inhibition, usual class: inhibitors; actives 0.093% (n = 390,000); AID 602179; further: potency means the concentration at half of the fitted maximal effect; nearly all actives have a fitted effect of over 65% in size
Target sequence (O75874 whole entry R132H, stated change not applied): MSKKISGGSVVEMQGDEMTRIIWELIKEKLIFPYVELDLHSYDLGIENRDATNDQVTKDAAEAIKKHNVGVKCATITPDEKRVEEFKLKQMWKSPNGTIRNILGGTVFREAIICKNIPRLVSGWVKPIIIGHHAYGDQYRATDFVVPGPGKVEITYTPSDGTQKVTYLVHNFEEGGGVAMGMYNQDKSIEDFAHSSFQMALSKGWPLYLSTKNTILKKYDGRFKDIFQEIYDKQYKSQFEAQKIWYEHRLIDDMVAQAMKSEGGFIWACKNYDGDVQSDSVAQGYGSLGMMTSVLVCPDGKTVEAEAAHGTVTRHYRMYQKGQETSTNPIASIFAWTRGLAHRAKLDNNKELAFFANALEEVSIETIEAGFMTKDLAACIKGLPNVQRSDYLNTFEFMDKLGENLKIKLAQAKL
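IDH1-R132H (0.5 ug/mL dispensed) in pH 7.5 Tris buffer was preincubated 30 min with compound, then given a substrate mix of 0.016 mM NADPH and 2 mM alpha-KG for 80 min at room temperature; remaining NADPH was read by diaphorase/resazurin fluorescence.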
rTrxR1 inhibitor: rat TrxR1 inhibition | O89049 | recombinant rTrxR1, NADPH fluorescence consumption, selenite substrate | Potency, µM (titrated, usually from 114 µM), for the others: at the top dose activity change, negative = inhibition, usual class: inhibitors | actives 1% (n = 390,000); further: potency means the concentration at half of the fitted maximal effect; nearly all actives have a fitted effect of over 65% in size
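Rat TrxR1 (90 nM in the dispensed reagent) was pre-reduced with 400 uM NADPH for 5 min at room temperature, then incubated with compound for 15 min. After 400 uM selenite was added, NADPH fluorescence (Ex 340/Em 450 nm) was followed for 8 min.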
FBPA coupling cs: inhibits coupling enzyme system, counter-screen for aldolase hits. coupling enzyme system counterscreen, AmpLite Red fluorescence. activity change, negative = inhibition, % at 58.2 µM, hits read low. actives 0.67% (n = 290,000). AID 2472; in the data active means activity change below about -30%
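Fluorescence at 525 nm excitation and 598 nm emission measured inhibition of the coupled detection system without aldolase. Compounds (at 57.5 uM final) were preincubated 10 min at room temperature with coupling enzyme reagent before a 20 min substrate/AmpLite Red step.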
Starred values were filed as active, the others as inactive; ? = inconclusive; . = not tested or not shown; ! = a repeat was not active; [ ] = remark or other dose. Rows were chosen to be rich in hits. Some 1.5% of all compounds tested hit in one or more screens of this group. Unless noted, the call rests on the fitted dose curve; in most records, active means well fitted curve in the direction sought with a large enough effect; inconclusive means small, poorly fitted or top-dose-only effect, or another doubt; inactive means no such curve, though single readings can be large; an effect the other way counts as inactive or inconclusive. On the % scale 0 is the no-effect control and ±100 the full control effect.

SMILES	Eya2 phos inh	TrxR1 substrate	IDH1 R132H inh	rTrxR1 inhibitor	FBPA coupling cs
CCc1ccccc1N(C)C	.	5%	.	23%	.
CCOC(=O)C(C)CC(C)C(=O)N1CCOCCOCCN(C(=O)C(C)CC(C)C(=O)OCC)CCOCC1 (centres undefined)	-10%	7%	1%	9%	2
Nc1nc(-c2ccccc2)c(CCCOc2ccc(NC(=O)CBr)cc2)c(=O)[nH]1	.	-5%	-6%	45µM*	.
CN(C)CC(CCC(CN(C)C)C(=O)c1ccccc1)C(=O)c1ccccc1 (centres undefined)	-2%	4%[57.1 µM]	1%	2.8µM*	-1
O=C1ON=C(c2ccccc2)/C1=C/c1ccc(OS(=O)(=O)c2ccccc2)cc1	10%	-17%	-8%	2.8µM*	3
COCCN1C=C2C(=O)C(C)(OC(=O)c3cccs3)C(=O)C=C2C=C1CCCC(=O)OC (centres undefined)	8%	-11%	-2%	3%[57.1 µM]	-35*!
O=[N+]([O-])c1ccc(C(=S)N2CCN(c3ccc(F)cc3)CC2)cc1	-8%	-2%[57.1 µM]	5%	-5%[57.1 µM]	-4
O=C(c1cccs1)c1no[n+]([O-])c1C(=O)c1cccs1	-23%	4%	1%	0.71µM*	-67*
COc1ccc(NC(=S)NC(NC(=O)CCl)C(Cl)(Cl)Cl)c([N+](=O)[O-])c1 (centres undefined)	5%	1%	21%	10µM*	3
COc1ccc(NC(=O)/C(Cl)=C(/Cl)S(=O)(=O)Cc2ccccc2)cn1	13%	11%[57.1 µM]	4%	7.1µM*	0
O=C(CC1C(=O)NCCN1Cc1cccc(Oc2ccccc2)c1)NCCc1ccccn1 (centres undefined)	-1%	-6%[57.1 µM]	6%	-13%[57.1 µM]	-10
CCOC(=O)CN=C1CC(C)(C)CC2=C1Sc1ncnc(N(C)C)c1N2	11%	1%	0%	?	-47*
N=C1CCC(=N)c2c1c(O)c1ccccc1c2O	-2%	2%	12%	?	-32*
COc1ccc2nc(-c3ccc(N(C)C)cc3)sc2c1	.	.	.	.	-2
CCOC(=O)c1c(-c2ccc(C)o2)csc1NC(=O)CN1CCOCC1	-11%	-10%	5%	?	-1
O=C([C@@H]1CC=C[C@@H]2CCN(C3CC3)C(=O)[C@@H]21)N1CCOCC1	.	8%	.	23%	.
Cc1ccc(OCC(=O)N/N=C/c2ccco2)cc1	8%	2%[57.1 µM]	-15%	8%	-8
Cc1noc(C)c1-c1ccc2ncnc(NCc3cccn3C)c2c1	.	.	.	.	4
COC(=O)C1=C(O)/C(=C\c2cc(C)n(-c3ccccc3C)c2C)N=C1C	0%	-7%	-2%	-26%	-42*
O=C(Nc1ccc2c(c1)nc1n2CCN(Cc2ccccc2)C1)c1cccs1	4%	12%	3%	-16%	1
Clc1nc(NCc2cccs2)c2[nH]cnc2n1	.	-2%	.	1%	.
COc1cc(C2c3c(-c4ccccc4O)n[nH]c3C(=O)N2Cc2ccncc2)cc(OC)c1OC (centres undefined)	.	-5%	-14%	15%	.
O=C(CNC1=NCCS1)c1c[nH]c2ccccc12	.	-1%	.	1%	.
CN(C)c1ccc(/C=C2\CCc3ccccc32)cc1	.	13%	.	0%	.
O=C(COc1ccccc1C(=O)OCC(=O)N1CCOCC1)Nc1ccc(Br)cc1	.	4%	.	23%	.
SMILES	Eya2 phos inh	TrxR1 substrate	IDH1 R132H inh	rTrxR1 inhibitor	FBPA coupling cs
Cc1ccc(S/C(=N/S(=O)(=O)c2ccc(Cl)cc2)c2ccccc2)cc1	.	-2%	.	7%	.
COc1ccc(C2=Nn3c(nnc3-c3ccccc3Cl)SC2)cc1OC1CCCC1	-5%	-11%	.	7.1µM*	.
CC(=O)Nc1ccc(S(=O)(=O)/N=C2\C(=O)c3ccccc3C([O-])=C2n2cc[n+](-c3ccccn3)c2)cc1	-10%	9%	18%	?	-39*
CC(=O)N1CCC2(CC1)C(C#N)=C(N)OC1=C2C(=O)CC(C)(C)C1	7%	1%	1%	-5%	3
Cc1ccc2[nH]c(=O)c(CN(CCCO)Cc3nnnn3Cc3ccccc3)cc2c1	.	5%	.	20µM*	.
CCc1cccc2c(C(O)c3c[nH]c4ccccc34)c[nH]c12 (centres undefined)	.	-2%	.	1%	.
CCC(C)Cn1cnc2c(SCc3ccccn3)nc(N)nc21 (centres undefined)	.	1%	1%	16%	.
CC1(C)CC(=O)C2=C(C1)OC(N)=C(C#N)C21CCC2(CC1)OCCO2	.	15%	-1%	8.9µM*	-3
O=C(O)CCc1ccc(-c2ccccc2)n1-c1cccc(C(=O)O)c1	14%	3%	4%	45µM*	15
COc1ccc(SCC(Cc2ccccc2)N2CCN(CC(C)C)CCC2=O)cc1 (centres undefined)	.	-6%	.	88%	6
Cc1ccc(NC(=S)NC(=O)C2CCCC2)cc1C	-10%	-18%	-5%	?	.
c1ccc(-c2nccc(-c3ccco3)n2)nc1	-17%	-2%	0%	-19%	-1
COc1cc(CN2CCN(CCCc3ccccc3)C(CCO)C2)cc(OC)c1O (centres undefined)	?	3%	0%	-28%	-41*
COc1cccc(/C=N/N2C(=O)CSC2=S)c1O	1%	-13%	-5%	18µM*	-1
O=C(CN1C(=O)C(=O)N(Cc2ccco2)C1=O)c1c[nH]c2ccccc12	4%	0%	-16%	14µM*	0
COc1cc(OC)c(C2CC(=O)N3CN(c4ccc(C)cc4)CSC3=C2C#N)cc1OC (centres undefined)	11%	-3%	5%	?	-31*
O=C(O)c1ccc(C(=O)C(=O)c2ccccc2)cc1	2%	2%	2%	8%	17
OC(C[n+]1c(Cl)ccc2ccccc21)c1ccccc1 (centres undefined)	.	15%	.	40µM*	.
Cc1ccc(-n2nnnc2Sc2ccc(S(=O)(=O)NCCN(C)C)cc2[N+](=O)[O-])cc1	3%	4%	4%	?	-3
Cc1ccc(-c2nnc3ccc(SCC(=O)c4ccccc4)nn23)cc1	.	-4%	.	-5%	.
COc1ccc2oc(=O)c(-c3nnc(NCc4ccco4)s3)cc2c1	-29%	6%	3%	16µM*	1
COc1ccc(C2/C=C\CN(S(=O)(=O)CC34CCC(CC3=O)C4(C)C)CC(=O)N2Cc2ccc(F)cc2)cc1 (centres undefined)	.	-5%	.	-7%	0
CCOc1cc2c(C#N)c(N3CCNCC3)nc(N)c2c(N)n1	6%	51%[57.1 µM]	8%	2%[57.1 µM]	-2
CC(=O)Nc1ccn(C2OC(C(COC(C)=O)NC(=O)C(Cc3ccccc3)NC(=O)OC(C)(C)C)C(OC(C)=O)C2OC(C)=O)c(=O)n1 (centres undefined)	.	5%	.	11%	4
O=C(CSc1ncccn1)N/N=C/c1cccc(OC2CSC2)c1	?	-1%	0%	24%	-3
CCn1c(SCC(=O)Nc2ccc3c(c2)c2ccccc2n3CC)nnc1-c1ccco1	5%	0%	-2%	2.8µM*	0
COc1ccc(/C=C2\C(=O)ON=C2c2ccccc2)cc1	9%	-7%	-10%	14µM*	-1
